Each structure is given as a SMILES string. Where “and” joins values, the source holds several entries; their conditions need not be identical. Equal values may be shown once. Inconclusive results are not listed. Unmarked numbers belong to inactive results. Calls of active or inactive are those of the source. Calls follow the shape of the dose curve; as a rule, active = well fitted activation curve with a large enough effect; inconclusive = small, poorly fitted or top-dose-only effect; inactive = no such curve, though single readings can be large or run the other way.
Potency is read from the fitted curve at half-maximal effect.

Cellular tumor antigen p53 (Homo sapiens), sequence (P04637 whole entry, looked up): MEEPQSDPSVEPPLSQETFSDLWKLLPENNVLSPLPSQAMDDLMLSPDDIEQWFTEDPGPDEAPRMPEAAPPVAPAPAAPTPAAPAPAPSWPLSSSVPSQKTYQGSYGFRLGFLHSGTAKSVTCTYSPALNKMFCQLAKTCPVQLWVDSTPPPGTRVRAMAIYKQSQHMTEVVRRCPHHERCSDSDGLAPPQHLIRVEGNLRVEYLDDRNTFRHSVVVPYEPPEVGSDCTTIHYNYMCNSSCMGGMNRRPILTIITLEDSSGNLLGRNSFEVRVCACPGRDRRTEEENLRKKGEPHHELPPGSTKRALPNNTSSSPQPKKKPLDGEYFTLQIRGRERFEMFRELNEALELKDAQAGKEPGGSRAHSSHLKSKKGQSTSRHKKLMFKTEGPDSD

The assay addresses Cellular tumor antigen p53 (Homo sapiens) (UniProt P04637). The assay can be described thus: Primary qHTS for small molecule compounds that upregulate eGFP-tagged delta133p53alpha (in N-terminal) cells. (AID 2060322). Also: nearly all actives have a fitted effect of over 75% in size.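 As to activation: series mostly up to about 56 µM; 0% = DMSO vehicle and 100% = reference activator.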 The following applies: NCI-H358 eGFP-delta133p53alpha fluorescence, 24 h; activation: hits give high values. A digest of the protocol:
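NCI-H358 cells pre-induced 24 h with 10 ng/ml doxycycline to express N-terminal eGFP-delta133p53alpha, then dosed 24 h at 37C without doxycycline; fixed, Hoechst-stained, GFP intensity by laser scanning cytometry, normalized to DMSO (0%) and 57.5 uM 5-azacytidine (100%).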
(In general: Quantitative high-throughput screening tests each substance at several concentrations.)
Take `CN1CC[C@H](c2c(O)cc(O)c3c(=O)cc(-c4ccccc4Cl)oc23)[C@H](O)C1`: the Potency was 110 nM (active).
Consider `CC(C=CC1=C(C)CCCC1(C)C)=CC=CC(C)=CC(=O)O`, for which the activation is 15.8% and -23.6%.
Regarding `Cc1c(C(C)C)c(=O)n(-c2ccccc2)n1C`, the activation is -13.4%.
The same measure, in the same setting: next, `CC(C)C(=O)Nc1cccc(C2CN3CCSC3=N2)c1` (stereo unspecified): 6.69%.
Same read-out and setting: the value for `CC(C)(Oc1ccc(Cl)cc1)C(=O)O` was -18.4%; that for `CCCC(=O)OC[C@@H](OC(=O)CCC)[C@@H](OC(=O)CCC)[C@H](Cn1c2nc(=O)[nH]c(=O)c-2nc2cc(C)c(C)cc21)OC(=O)CCC` was -33.3%.
On the same count and under the same terms, next, `Cc1ccc(S(=O)(=O)NC(=O)NC2CCCC2)cc1`: 23.2%; `Cn1cc[nH]c1=S`: -1.69%.
For `CC(C)(C)C1CCC(CC2=C(O)c3ccccc3C(=O)C2=O)CC1` (stereo unspecified), the activation is -11.9%.
On the same count and under the same terms, next, `Nc1cccc2c1CN(C1CCC(=O)NC1=O)C2=O` (stereo unspecified): 21.6% and -10.9%; `C[C@H](N)[C@H](O)c1cccc(O)c1`: -7.53%; `Cc1ccccc1N=Nc1ccc(N=Nc2c(O)ccc3ccccc23)c(C)c1`: -17.5%.
`CCOC(=O)c1cccnc1`: the activation is -9.6%.
Take `NC(N)=Nc1nc(CSCCC(N)=NS(N)(=O)=O)cs1`: the activation is 11%.
Same read-out and setting: the value for `COc1cc2c(cc1O)CCC1C2CC[C@@]2(C)C1CC[C@@H]2O` (stereo partly specified) was 27.6%; that for `NC(=O)NS(=O)(=O)c1ccc(N)cc1` was 7.53%.
